Bioassay records: PubChem BioAssay, NMMLSC
The list is not random: actives were taken first. Their share in the collection is about 3.5%.
BoNT A protease = BoNT A light chain protease inhibition; multiplex microsphere protease substrate cleavage, flow cytometry; inhibition, % at 10 µM; 360,000 compounds, 0.17% hits
Bead autofluor = flagged as autofluorescent in microsphere protease counterscreen. compound autofluorescence counterscreen, microsphere flow cytometry; hits give high values. fluorescence intensity (test concentration not listed). 360,000 compounds, 3.1% hits. AID 624483; in the data active = fluorescence intensity above about 16000; inconclusive = no clear call, values can overlap the other calls
Anthrax LF inh2 = blocks Bacillus anthracis lethal factor protease; P15917; multiplex microsphere protease cleavage assay, LF; inhibition, % at 10 µM; 360,000 compounds, 0.12% hits; AID 588501
Target sequence (P15917 whole entry, looked up): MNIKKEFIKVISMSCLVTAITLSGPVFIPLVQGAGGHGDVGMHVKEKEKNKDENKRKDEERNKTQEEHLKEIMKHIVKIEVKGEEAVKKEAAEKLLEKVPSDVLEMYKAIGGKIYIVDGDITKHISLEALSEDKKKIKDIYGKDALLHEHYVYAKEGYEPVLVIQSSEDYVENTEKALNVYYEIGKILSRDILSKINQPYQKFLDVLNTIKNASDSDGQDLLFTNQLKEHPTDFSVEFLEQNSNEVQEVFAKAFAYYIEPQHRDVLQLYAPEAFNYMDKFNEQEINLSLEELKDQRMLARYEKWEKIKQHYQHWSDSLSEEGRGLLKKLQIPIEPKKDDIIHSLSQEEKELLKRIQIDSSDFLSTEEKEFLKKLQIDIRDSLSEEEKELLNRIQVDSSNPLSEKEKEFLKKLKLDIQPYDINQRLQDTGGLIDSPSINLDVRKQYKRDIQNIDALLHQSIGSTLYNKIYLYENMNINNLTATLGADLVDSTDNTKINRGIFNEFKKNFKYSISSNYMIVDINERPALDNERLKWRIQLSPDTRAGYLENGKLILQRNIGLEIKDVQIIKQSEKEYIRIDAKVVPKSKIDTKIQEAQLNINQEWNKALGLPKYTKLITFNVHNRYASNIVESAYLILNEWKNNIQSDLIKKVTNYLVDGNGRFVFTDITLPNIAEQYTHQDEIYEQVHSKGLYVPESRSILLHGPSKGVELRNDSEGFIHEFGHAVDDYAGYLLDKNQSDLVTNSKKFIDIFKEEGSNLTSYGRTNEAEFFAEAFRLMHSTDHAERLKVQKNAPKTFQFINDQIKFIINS
BoNT F protease = BoNT F light chain protease inhibition. inhibition, % at 10 µM. 360,000 compounds, 0.22% hits. AID 588497. Multiplex microsphere protease cleavage assay, flow cytometry; in the data active = inhibition above about 35%, passing the limit was not always enough; inconclusive = no clear call, values can overlap the other calls
Hits are given with their value; – = inactive; ? = inconclusive; ! = a repeat was not active. Cut-off read from the data, not from the text of the source, unless noted: active = inhibition above about 30%; inconclusive = no clear call, values can overlap the other calls; inactive = below that.

SMILES	BoNT A protease	Bead autofluor	Anthrax LF inh2	BoNT F protease
Cc1cc(OCC(=O)N2CCN(c3ccccn3)CC2)c(C)cc1Br	–	–	–	–
Cc1occc1-c1nnc(SCc2nc3ccccc3c(=O)n2CC#N)n1C	–	23590	–	–
Cc1ccc(C)c(NC(=O)c2ccc3c(c2)CCN3S(C)(=O)=O)c1	–	–	–	–
CC1(C)NC(=O)N(CCCOc2ccc(Br)cc2Cl)C1=O	–	23298	–	–
COCCC1CCCCN1C(=O)c1cc(COc2ccc(-n3cncn3)cc2)on1 (stereo not given)	–	35235	–	–
Cc1ccc(C)c(OCC(=O)Nc2ccc(C(=O)O)cc2NC(=O)COc2cc(C)ccc2C)c1	–	–	–	–
CCOC(=O)c1nn(-c2ccccc2)c(=O)cc1OCC(=O)Nc1cc(C)ccc1C	–	–	–	–
CCn1ncc(C(=O)Nc2cc(C)on2)c1C	–	21849	–	–
CN(CC(=O)Nc1ccccc1Br)C(=O)CNC(=O)c1ccco1	–	–	–	–
COc1ccc(NC(=O)c2cc(S(=O)(=O)N3CCOCC3)ccc2C)cc1S(=O)(=O)N1CCCCC1	–	–	–	–
NS(=O)(=O)c1ccc(CCNc2nc(CN3CCCCC3)nc3sc4c(c23)CCC4)cc1	–	21682	–	–
COc1cc(/C=N/N2CCN(Cc3ccccc3)CC2)cc(OC)c1OC(C)=O	–	–	–	–
CC1CCN(S(=O)(=O)c2ccc(C(=O)N3CCCC3C(=O)O)cc2)CC1 (stereo not given)	–	–	–	–
COc1ccc(N2CCN(C(CNC(=O)C(=O)NC3CCCC3)c3ccco3)CC2)cc1 (stereo not given)	–	–	–	–
C/C(=N\O)c1ccc2c3ccccc3n(C)c2c1	?	21762	–	–
CCOC(=O)N1CCN(Cc2ccccc2F)CC1	–	20462	–	–
CCCCn1cnc2cc(NCc3cccc(OC)c3O)ccc21	?	20423	–	–
CCOc1ccc(-c2c(C(=O)N/N=C/C3CCCCC3)nnn2-c2nonc2N)cc1	–	–	–	–
c1nc(N2CCOCC2)c2c3c(sc2n1)CCCC3	–	23015	–	–
CCOC(=O)N1CCN(C(=O)C2CCC(=O)N2C(C)C)CC1 (stereo not given)	–	22385	–	–
CCc1c(C)nc(N)n2c(SCC(=O)Nc3ccccc3OC)nnc12	–	23325	–	–
NC(=O)C1(N2CCCCC2)CCN(Cc2ccc(F)cc2)CC1	–	21961	–	–
COCC(=O)Nc1nc(-c2ccc([N+](=O)[O-])cc2)cs1	–	–	–	–
CCN1C(=O)C(=Cc2cc(C)n(C3CC3)c2C)C(=O)N(CC)C1=S	41	–	–	–
Cc1ccc(S(=O)(=O)N(C)C)cc1NC(=O)CN1C(=O)NC(Cc2ccccc2)C1=O (stereo not given)	–	–	–	–
SMILES	BoNT A protease	Bead autofluor	Anthrax LF inh2	BoNT F protease
CC(C)(C)c1ccc(CNC(=O)C2CCCN2C(=O)Nc2ccccc2)cc1 (stereo not given)	–	–	–	–
Cc1cccc(NC(=S)NCc2ccc3c(c2)cc(C)n3C)c1C	47	–	–	–
CC(=NCCCn1ccnc1)c1c(O)n(C)c(=O)n(C)c1=O	–	19563	–	–
CCOc1ccc(C(=O)NCC2(c3ccccc3)CCOCC2)cc1	–	–	–	–
COC(=O)C1=C(C)N=c2s/c(=C/c3ccoc3)c(=O)n2C1c1ccccc1 (stereo not given)	–	21630	–	–
Cc1ccc(CNC(=O)c2ccc(S(=O)(=O)N3CCCCCC3)cc2)cc1	–	–	–	–
O=C(O)C(=Cc1ccc([N+](=O)[O-])cc1)c1cccc(Cl)c1	–	–	–	–
CC[C@H](C)[C@H]1CNC(=S)N1CC1CCN(CCC23CC4CC(CC(C4)C2)C3)CC1	–	–	–	–
Cn1cccc1C(=O)OCC(=O)c1cc2ccccc2o1	?	20874	–	–
COc1ccc(C(=O)NCCc2ccc(C)cc2)cc1OC1CCN(C(C)=O)CC1	–	–	–	–
S=c1[nH]nc(COc2ccc(Cl)cc2)o1	?	19965	–	–
CCOC(=O)N1CCN(C(=O)c2ccc(CS(=O)(=O)c3ccccc3OC)o2)CC1	?	20166	–	–
COc1ccc(C2=NN(C(=O)c3cccc([N+](=O)[O-])c3)C(c3cccc([N+](=O)[O-])c3)C2)cc1 (stereo not given)	–	19134	–	–
CCN(CC)S(=O)(=O)c1cccc(-c2nnc(SCC(=O)NC3CCCC3)n2N)c1	–	20557	–	–
Cc1ccc(NC2=NC(c3ccccc3)n3c(nc(C)cc3=O)N2)c(C)c1 (stereo not given)	–	22223	–	–
CCC(=O)Nc1ccc(C(=O)CSc2nnc(-c3ccc(O)cc3)n2CC2CCCO2)cc1OC (stereo not given)	–	20195	–	–
O=C(N1CCOCC1)N1CCN(Cc2ccccc2)CC1	?	16289	–	–
COc1cccc(CNn2cnnc2)c1OCc1ccccc1F	?	20043	–	–
COC(=O)CC(NC(=O)c1ccco1)c1cccc2ccccc12 (stereo not given)	–	–	–	–
O=C(O)c1ccc(N=Nc2c(-c3ccccc3)[nH]oc2=O)cc1	–	–	–	–
CC(C)NC(=O)c1noc2cc([N+](=O)[O-])ccc12	–	–	–	–
O=C(Nc1ccccc1C(=O)O)c1cccc(NC(=O)c2ccc(Br)o2)c1	–	–	–	–
CC1CCN(C(=O)CN2C(=O)NC3(CCCCCC3)C2=O)CC1	–	–	–	–
CC(C)(C)c1cnnn1-c1ccc(NC(=O)c2ccc(Br)o2)cc1	–	20983	–	–
CCCC1C(c2ccc(OC)cc2)C(C#N)(C#N)C2(C#N)CC1(N)NC2=O (stereo not given)	–	20036	–	–
SMILES	BoNT A protease	Bead autofluor	Anthrax LF inh2	BoNT F protease
Clc1ccc(Cn2ccc(-c3ccc4c(c3)OCO4)n2)cc1Cl	–	23441	–	–
Cc1cccc(N(C)c2ncnc3onc(-c4ccc(F)cc4)c23)c1C	–	–	–	–
CN(C)c1ccc(NC(=O)c2sc(SCC(=O)Nc3ccc(Br)cc3)nc2N)cc1	–	–	–	–
CCOc1ccc(S(=O)(=O)NCCC(=O)NCC(c2ccco2)N2CCCCC2)cc1 (stereo not given)	–	–	–	–
COC(=O)c1cn(NC(=O)/C=C/c2cc(OC)ccc2OC)c(=O)c2ccccc12	–	–	–	–
O=C(NCc1ccccc1)C1(c2ccccc2)CCN(S(=O)(=O)c2ccccc2)CC1	–	16987	–	–
CC(NC(=O)c1cc(-c2cccs2)on1)c1ccccc1 (stereo not given)	?	16362	–	–
Cc1ccnc(-n2c(C)nc3ccccc3c2=O)c1	–	–	–	–
COCCCn1c(Cc2ccccc2)nnc1SCC(=O)N1CCCCC1	–	22748	–	–
CCN(CC(=O)NCc1ccc(F)cc1)C(=O)CN1CCN(c2cc(Cl)ccc2C)CC1	–	–	–	–
O=c1oc2c(CN3CCOCC3)c(O)ccc2c2c1CCC2	–	20943	–	–
O=C(COC(=O)c1ccc[n+]([O-])c1)Nc1cc([N+](=O)[O-])ccc1Cl	–	–	–	–
Cc1cccc(NC(=O)NCc2ccc3c(c2)OCO3)c1	–	?	–	–
CCN(CC)S(=O)(=O)c1ccc(C(=O)NCc2cccs2)cc1	–	21571	–	–
CCCCNC(=O)O[C@@H]1C[C@H]2CCC(=O)N3CC[C@@H](C1)[C@@H]23	–	–	–	–
Cc1nn(Cc2ccc(Cl)cc2)c(C)c1NC(=O)/C=C/c1cnn(C)c1	–	–	–	–
